In PubChem BioAssay (NCI):
The panel holds about 83,000 compounds, 20% with a hit somewhere; the sample as a whole holds those more often.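 Single-concentration screen, 48 h exposure, 96-well plates. Endpoint: percent growth. Below 10 = active.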 Unmarked numbers belong to inactive results. Calls of active or inactive are those of the source.

What was measured:
Experiment in all cases: NCI-60 one-dose screen, 48 h (100 = growth as untreated, 0 = no growth, -100 = all killed)
Details in all cases: 10 µM unless noted
SR leukemia = system: SR leukemia
RPMI-8226 leukemia = system: RPMI-8226 leukemia
OVCAR-8 ovarian = system: OVCAR-8 ovarian
OVCAR-5 ovarian = system: OVCAR-5 ovarian
OVCAR-4 ovarian = system: OVCAR-4 ovarian
SK-OV-3 ovarian = system: SK-OV-3 ovarian
IGROV1 ovarian = system: IGROV1 ovarian
OVCAR-3 ovarian = system: OVCAR-3 ovarian
HS 578T breast = system: HS 578T breast
NCI/ADR-RES ovarian = system: NCI/ADR-RES ovarian

| SMILES | growth (SR leukemia) | growth (RPMI-8226 leukemia) | growth (OVCAR-8 ovarian) | growth (OVCAR-5 ovarian) | growth (OVCAR-4 ovarian) | growth (SK-OV-3 ovarian) | growth (IGROV1 ovarian) | growth (OVCAR-3 ovarian) | growth (HS 578T breast) | growth (NCI/ADR-RES ovarian) |
| --- | --- | --- | --- | --- | --- | --- | --- | --- | --- | --- |
| CC(=O)c1c(C)[nH]c(-c2nc3ccc(N4CCN(C)CC4)cc3[nH]2)c1-c1ccc(N(C)C)cc1 | 33% | 0.258% (active) | 43.7% | 41.6% | 37.2% | 12.6% | 15.6% | 34.6% | 21.1% |  |
| COc1ccc(C2c3ccccc3NC(=O)N2C2CCN(C)CC2)c(OC)c1 (centres undefined) | 41.4% | 113% | 104% | 88.4% | 105% | 101% | 94.3% | 110% | 92% | 103% |
| COc1cnc2c(c1)C(=O)c1c-2n(CCCNC2=NCCS2)c(=O)c2cc([N+](=O)[O-])ccc12 | -9.1% (active) | -32.1% (active) | -6.2% (active) | 28.9% | -71.9% (active) | 9.4% (active) | -0.756% (active) | -71.1% (active) | 69.9% |  |
| CCOC(=O)c1ccc2c(c1)[n+](=O)c(C(=O)C1CCCS1)c(C(F)(F)F)n2[O-] (centres undefined) | -42.8% (active) | -45.3% (active) | -36.4% (active) | -79.8% (active) | -83.3% (active) | -97.6% (active) | -60.3% (active) | -96.6% (active) | -10.8% (active) |  |
| CCOc1ccc(NC(=O)c2ccoc2COc2ccccc2)cc1 | 113% | 91.8% | 104% | 103% | 101% | 106% | 93.5% | 109% | 105% | 102% |
| COc1ccc2c(c1)c(-c1nc(-c3c[nH]c4ncccc34)cs1)cn2CCCN1CCCCC1 | -38% (active) | -33% (active) | 49.1% | 77.4% | 62.6% | 61.7% | 34.4% | 27.8% | 59.7% |  |
| Cn1c2ccccc2c2c3c(c4c5cccnc5[nH]c4c21)C(=O)N(O)C3=O | 11.4% | 39.6% | 45.5% | 104% | 71.3% | 37.5% | 45.1% | 54.7% | 110% | 57.2% |
| Cc1cc2nc3c4cc([N+](=O)[O-])cc([N+](=O)[O-])c4n(CCN(C)C)c3nc2cc1C | 5.05% (active) | 67.5% | 61.4% | 87.8% | 90.8% | 90.2% | 60.2% | 92.6% | 90.2% |  |
| COc1ccc(C2CC(=O)c3c(nc4ccc(Cl)cc4c3N)C2)cc1 (centres undefined) | 88.7% | 103% | 107% | 95.4% | 102% | 117% | 99.7% | 112% | 115% |  |
| [B-][N+](CC)(CC)c1ccccc1 | 74.7% | 108% | 112% | 86.9% | 103% | 109% | 112% | 112% | 120% | 110% |
| O=C1/C(=C\c2ccc(Br)o2)SC(=S)N1CCc1ccc(O)cc1 | 66.9% | 26.6% | 97.2% | 80% | 65.3% | 86.5% | 62.6% | 62.9% | 93.2% | 98.7% |
| COc1ccc(NC(=O)c2ccoc2COc2ccccc2)cc1 | 88.4% | 91.8% | 100% | 95.8% | 101% | 106% | 91.2% | 109% | 99.7% | 93% |
| COc1ccc(NC(=S)N/N=C/c2ccccc2SSCCC(=O)OC[C@H]2O[C@H](O)[C@H](O)[C@@H](O)[C@@H]2O)cc1 | 49.6% | 91.7% | 68.3% | 100% | 80.4% | 73.5% | 56.8% | 91.3% | 91.6% | 59.7% |
| C=C(C)[C@@H]1CC[C@]2(C(=O)NNC(=O)c3cccnc3)CC[C@]3(C)[C@H](CC[C@@H]4[C@@]5(C)CCCNC(C)(C)[C@@H]5CC[C@]43C)[C@@H]12 | 18.9% | 46.6% | 76.7% | 96.9% | 75.3% | 107% | 91% | 81.2% | 67.3% | 90.5% |
| CCCCn1c(-c2ccc(O)cc2)cn2c3c(=O)[nH]c(=O)n(C)c3nc12 | 31.1% | 84.7% | 91.7% | 111% | 82.2% | 77.9% | 72.9% | 89.8% | 82.6% | 90.1% |
| COc1cccc(-c2nn(-c3ccccc3)cc2-c2ccnc(NCCCNS(=O)(=O)c3ccc(Br)cc3)c2)c1 | 13.3% | 34.5% | 47.9% | 88.2% | 46.5% | 64.8% | 47.6% | 58.8% | 66.2% | 42% |
| Cn1cc(-c2csc(-c3cn(CCCN4CCCCC4)c4ccccc34)n2)c2cccnc21 | -50.7% (active) | -35.9% (active) | -68.4% (active) | 92.9% | -48.2% (active) | 94.7% | 79.6% | -80.9% (active) | 67.5% | -25% (active) |
| CN(C)CCCC1(c2ccc(F)cc2)OCc2cc(-c3ccc(C(F)(F)F)nc3)ccc21 (centres undefined) | 11.9% | 69.2% | 83.6% | 85.5% | 66.4% | 80.3% | 66.5% | 84.6% | 61.9% | 84.1% |
| COc1ccc(OC)c(-c2c(C#N)c(-c3ccco3)nc3c2c(-c2ccccc2)nn3-c2ccccc2)c1 | 101% | 96.7% | 96.2% | 95.5% | 103% | 95.8% | 88.9% | 112% | 86.2% | 93.8% |
| CC(=O)O[C@@H]1CCN2C(=O)N(C)c3ccccc3[C@@H]2C1 | 93.3% | 104% | 109% | 96.5% | 107% | 101% | 105% | 122% | 116% | 104% |
| CC1(C)NCCC[C@]2(C)[C@H]3CC[C@@H]4[C@H]5[C@H](C(=O)/C=C/c6ccccn6)CC[C@]5(CO)CC[C@@]4(C)[C@]3(C)CC[C@@H]12 | -19.6% (active) | -13.1% (active) | 47.6% | 97.9% | 35.9% | 82.2% | 63.4% | 40.9% | 70.8% | 76.8% |
| COc1cccc(-c2nn(-c3ccccc3)cc2-c2ccnc(NCCNS(=O)(=O)c3ccc(C(F)(F)F)cc3)c2)c1 | -16.1% (active) | -4.8% (active) | 15.7% | 24.9% | 31.2% | 24.5% | 28% | 7.03% (active) | 33.9% | 16.9% |
| C[C@@H](C(=O)O)c1ccc2c3cc(Cl)ccc3n(Cc3cc(=O)oc4ccc(Cl)cc34)c2c1 | 94.7% | 109% | 105% | 97.3% | 98.9% | 96.9% | 74.2% | 98.7% | 101% | 98.3% |
| Cc1cc(N2CCOCC2)nc(N(CCCNc2ccnc3cc(Cl)ccc23)Cc2ccco2)n1 | -11.4% (active) | 19.4% | 46.3% | 38.9% | 50.4% | 50.1% | 10.9% | 2.02% (active) | 69.5% | 12.1% |
| Nc1c2c(nc3ccc(Cl)cc13)CC(c1ccccc1)CC2=O (centres undefined) | 14.3% | 25.8% | 72.1% | 73.2% | 89.2% | 76.9% | 38.3% | 20.6% | 73.5% | 22.5% |
| Cn1cc(-c2csc(-c3cn(CCN)c4ccccc34)n2)c2cccnc21 | -16.9% (active) | 51.1% | 40.8% | 74.9% | 51.8% | 63.8% | 39.9% | 45.5% | 67.6% | 44.1% |
